# Experimental data as given in publication PMC12136788.
# Changes are numbered by the printed parent chain. The full ranking holds about 5,800 sequences; the median of “enrichment r” is about 0.54, and the highest 2% start at about 16. For the sample, the highest values were picked, then their nearest neighbours and some sequences at random.
# B1: ENSG00000069329:stop:overlap|stop_codon|ENSG00000069329|stop_codon|NA|stop_codon (ssRNA)
# RNA: GGGAGUUCUACAGUCCGACGAUCUGGAGAAGGGGCCCCACAGACCGUUCGGGAUUAAGACCAGCCCGAUUUGGCCUGCGGGAUAGGGGACAGCAGGAGGAAGGCCGCGGGCAGGCUGAUCCGGGCCGGGGUGGGCGGCGGCUCCAACAGAGGAUUGAGCAUCA
# B2: chr16:58599380:58599482:-|5pUTR|ENSG00000125107|unk|total|mutant (ssRNA)
# RNA: GGGAGUUCUACAGUCCGACGAUCCAGAACAGAGUAAGACCCCUGGUAAAGAAGAACUGAAGAUAUUAUACAGAUACCAGAUACCGCCUAAUUACAAAGAAAGCAUUAACCUGCCUCUGAGGUGACUAAAGGGGAAUAAUGGUGCAACAGAGGAUUGAGCAUCA
# B3: chr11:113276125:113276317:+|3pUTR|ENSG00000149294|msi1|FALSE|unique (ssRNA)
# RNA: GGGAGUUCUACAGUCCGACGAUCGUCCGUGUAAAAUAGCUGCCUUUUAUUUUUUAAGGUAACAAAUACCACCUAGAGGUAGGUAGGAUCAUCCCACGCUUGCUUUAGCACAGGACAACUUUACAAAACAUGAUUGUUUACAGCCAACAGAGGAUUGAGCAUCA
# B4: chr14:53038166:53038268:-|3pUTR|ENSG00000100523|unk|total|mutant (ssRNA)
# RNA: GGGAGUUCUACAGUCCGACGAUCGAGCUUUUGGCAGAGUCUUCGGGGUUUUCCCGGUAUAAAAUCAUAUCAGCGAAGAGAGCCCGUUUGAUUUCUUUUCCCAGUUGGAUGCCUUUUAUUUAUUUCUCUUGCCUGAUUGCUCUACAACAGAGGAUUGAGCAUCA
# B5: chr2:39051162:39051270:-|CDS|ENSG00000115904|unk|total|mutant (ssRNA)
# RNA: GGGAGUUCUACAGUCCGACGAUCAAAUAUAUUCCGUCGCACCGCCGAUAUACAUGAACUCCGUGUAAAGUUACUGGGCCAUACCGAAGAUACAGCCGAAAUGACAGAUGAAGGCAGUCCCCAUCCACCCGCCGGAAGCUGCUUCAACAGAGGAUUGAGCAUCA
# B6: chr9:96818597:96818698:-|CDS|ENSG00000196597|unk|FALSE|unique (ssRNA)
# RNA: GGGAGUUCUACAGUCCGACGAUCGGAGAAACCAUUCGAAUGUCAUGAAUGUGGGAAAUCUUUUAACUAUAAGUCAAUCCUCAUAGUGCAUCAGAGAACUCACACAGGGGAGAAACCUUUUGAAUGUAAUGAAUGCGGGAAAUCCAACAGAGGAUUGAGCAUCA
# B7: chr10:128104542:128104643:-|CDS|ENSG00000148773|msi1|total|mutant (ssRNA)
# RNA: GGGAGUUCUACAGUCCGACGAUCAAGUGAUGAGAAAAAUAUCAACACAUUUGUGGAAACUCCAGUGCAGAAACUGGACCUGCCCGGAAAUUUACCUGGCAGCAAGAGACAGCCACAGACUCCUAAGGAAAAGGCUGAGGCUCUCAACAGAGGAUUGAGCAUCA
# B8: chr4:138167974:138168075:-|3pUTR|ENSG00000151012|msi1|total|mutant (ssRNA)
# RNA: GGGAGUUCUACAGUCCGACGAUCCACAAAAUCUGCAUUGUCCAUGUGAGUAAAGUAAAAUAAUUCCUGUUAUUUUUUUCUGUCCGAAAUAAGUAUGGAGGAUAUGUUUUUAAAAAUUUAUGAGUUAAUUGAAAUAUCCAUAUACAACAGAGGAUUGAGCAUCA
# B9: chr5:38481646:38481747:-|CDS|ENSG00000113594|unk|total|mutant (ssRNA)
# RNA: GGGAGUUCUACAGUCCGACGAUCCAGACCUCAGGCCAAUGUAAAUACAUGGAAUUCCGUGUCUCCAGACUCUCCCCGAUCCACCGACAGCAACAGUGAGAUUGUCUCAUUUGGAAGUCCAUGCUCCAUUAAUUCCCGACAAUUCAACAGAGGAUUGAGCAUCA
# B10: chr13:69700593:69701701:-|three_prime_utr|ENSG00000150361|control|control|control (ssRNA)
# RNA: GGGAGUUCUACAGUCCGACGAUCUUGAAUGGCAAGAAUGAGAACUUCCAGAGAUGAAAACUCUUCAAGAACAAGGAUCUCUGUAGCGUUACCUACUGAUGUUGAAAGAGUUAGUAGAUCAAACAGAAUAGUAGGAAACAAGAACAACAGAGGAUUGAGCAUCA
# B11: ENSG00000198589:be:win_251|CDS|ENSG00000198589|bound_else_gene|NA|bound_elsewhere_windowed (ssRNA)
# RNA: GGGAGUUCUACAGUCCGACGAUCUCAUUAUCCAAGAAGGUGAGAGUAUUAACUGCAUGGUGGACCUACUGGAAAAAUGUGACAUUACGUGCCAAGCAGAAGUCUGGAGCAUGUUUACAGCCAUUCUGAAGAAAAGCAUACGGACAACAGAGGAUUGAGCAUCA
# B12: chr11:27368498:27368690:-|CDS|ENSG00000205213|msi1|FALSE|unique (ssRNA)
# RNA: GGGAGUUCUACAGUCCGACGAUCACCCCUUUGUUUGCCAUUUCCUACAGGUGAAACGCCAUCAUUAGGAUUCACUGUAACGUUAGUGCUAUUAAACUCACUAGCAUUUUUAUUAAUGGCCGUUAUCUACACUAAACUAUACUGCAACAGAGGAUUGAGCAUCA
# B13: chr7:123692404:123692516:-|CDS|ENSG00000106299|unk|FALSE|unique (ssRNA)
# RNA: GGGAGUUCUACAGUCCGACGAUCCCUGCCUUCUGAUGGGGACCAUCAGGUUCCAACUACUGCAGGAAACAAAGCAGCUCUUUUAGAUCAAAUUAGAGAGGGUGCUCAGCUAAAAAAAGUGGAGCAGAACAGUCGGCCAGUGUCCAACAGAGGAUUGAGCAUCA
# B14: chr5:139396562:139396955:-|CDS|ENSG00000170469|control|control|control (ssRNA)
# RNA: GGGAGUUCUACAGUCCGACGAUCAGGGGUCCACAAGGUGGGGGCUUGUAGCCUAGGGGAGGAGCUGGGUCUUUGUUGUCUGGUAGGCACCACCGCUUCCUUUGGGUAUUUAAUCCCUUCCUAUAUAAACAGCCCUGGUUACCCCAACAGAGGAUUGAGCAUCA
# B15: chr6:75256125:75256201:-|CDS_3pUTR|ENSG00000112697|msi1_unk|total|mutant (ssRNA)
# RNA: GGGAGUUCUACAGUCCGACGAUCUUUGGGGAUUGCUUACAUCGCUGUUGGAUCCAUCUCCUUCCUUCUGGGAGUUGUACUGCCCGUAAUUAAUCAUAAAUACCGAAACAGCCGUAAUACAGCUGACAUUACCAUUUAAUUUUACAACAGAGGAUUGAGCAUCA
# B16: chr8:94436494:94436868:-|CDS|ENSG00000265817|control|control|control (ssRNA)
# RNA: GGGAGUUCUACAGUCCGACGAUCAAUAGUAGAAAAGAAUAGAUGUUGGGAUAUCAUAGCAGUUAACUAUAAUGCAAUUGGAGUAGACCGCCCUCCUCGAACAGCACAGGGCCUACGCACCCUUUAUAAAAGGCUCAAAGAAUACAACAGAGGAUUGAGCAUCA
# B17: ENSG00000070961:be:win_6151|3pUTR|ENSG00000070961|bound_else_gene|NA|bound_elsewhere_windowed (ssRNA)
# RNA: GGGAGUUCUACAGUCCGACGAUCCAAUCACUUUUUCUCUUUUAUCCUCUAACCAAAAAAUUGUUUAAUUUUGCAUCCCAAAUGUUUUUAAUCUUUGUAUAUUUUUUAAAAAUCCUUUUCUCCUCAUCAUUGCCUUUUUUGUGGCAACAGAGGAUUGAGCAUCA
# B18: chr1:113764432:113764533:-|3pUTR|ENSG00000081019|msi1|FALSE|bound_elsewhere (ssRNA)
# RNA: GGGAGUUCUACAGUCCGACGAUCAAAAUAUUCUGAAAUAGGUUAAAUCUUAUAUAAAUAUUACUUUGUGCAAUAUUGUUGUGUAGUUAAAUGCAUAUUAGCAAAGUAUAGAGGUCACUGUGUAAACCGAUAGAAAAGUAACCACAACAGAGGAUUGAGCAUCA
# B19: ENSG00000070961:be:win_6101|3pUTR|ENSG00000070961|bound_else_gene|NA|bound_elsewhere_windowed (ssRNA)
# RNA: GGGAGUUCUACAGUCCGACGAUCUAAAGAUCUUGGAUCCCAUUAUAUAGUAUGUAUAGCUGAAAUCUGUAAUUCAAUCACUUUUUCUCUUUUAUCCUCUAACCAAAAAAUUGUUUAAUUUUGCAUCCCAAAUGUUUUUAAUCUCAACAGAGGAUUGAGCAUCA
# B20: chr1:229632307:229632408:+|CDS|ENSG00000135763|unk|total|mutant (ssRNA)
# RNA: GGGAGUUCUACAGUCCGACGAUCAUUUUAUAAGAAAAAGCUUGAACUGAAGGAAGAUAUUGUUGAAAGGCUUUGGAUCUAUACCGAUAACAUUUUACACCGCAGAAAAUUGCAGAAUCUCCUCAAGAAUGGAAAGACCAUUAACAACAGAGGAUUGAGCAUCA
# B21: chr11:101473508:101473773:-|CDS|ENSG00000137672|control|control|control (ssRNA)
# RNA: GGGAGUUCUACAGUCCGACGAUCUCCUCAAAUAAUAUCUGAAGGUCUUUAUGCAAUUGCUGUAGUUUUAAGUUUCUCUAGGAUAGCUUAUAUUUUACCAGCAAAUGAAAGCUUUGGACCUCUGCAGAUAUCACUUGGAAGAACCAACAGAGGAUUGAGCAUCA
# B22: chr1:113764432:113764533:-|3pUTR|ENSG00000081019|msi1|total|mutant (ssRNA)
# RNA: B18 RNA with U38C, A39C, U83C, A84C, U98C, A99C, U108C, A109C, U130C, A131C
# B23: chr10:92030311:92030412:+|3pUTR|ENSG00000095564|unk|FALSE|unique (ssRNA)
# RNA: GGGAGUUCUACAGUCCGACGAUCAUAUAAGAUUGAAACUGUAAAAUAUAUGCAACUGUGUGUUAUUUGUAGGAAAUGGUCACUAGAAAGAGCAAAAGAUUAUUCAGGUAUACAGGUUUUUUUUCAUUGUUUAGGAUUUUAACUCAACAGAGGAUUGAGCAUCA
# B24: chr6:75256125:75256201:-|CDS_3pUTR|ENSG00000112697|msi1_unk|FALSE|overlapping (ssRNA)
# RNA: B15 RNA with C83U, C84A, C102U, C103A, C111U, C112A
# B25: chr5:113019263:113019364:+|3pUTR|ENSG00000172795|msi1|FALSE|unique (ssRNA)
# RNA: GGGAGUUCUACAGUCCGACGAUCCUCAACUGUGAAUGAAAUUUAGAAAGAUAAUUCUUCAGCAGUUGGUUGAUUAGAUGGGUUAGUGCUUUUGGAAUAUAUAACAGUAGACUUGUAUUCUUUAUGCACUAUACAUAUGAUACGCAACAGAGGAUUGAGCAUCA
# B26: chr10:113908677:113908778:+|3pUTR|ENSG00000196865|unk|total|mutant (ssRNA)
# RNA: GGGAGUUCUACAGUCCGACGAUCAGCUAUGCUCCUUACUUACUUCUUUUAUUAUAAACAAAUUCCUUUGCUUUGGCUGAUACCCGCUGAGUCAUUGAUCAUCAUUGGUACCAUGAUAUUGUAAUCUAUGCUGCUAUUUGGCACCAACAGAGGAUUGAGCAUCA
# Biological target: MSI1 full-length (mouse, UniProt Q61474 1-362)
# Experiment: nsRBNS (natural sequence RNA bind-n-seq); RBNS binding buffer (assumed for nsRBNS): 25 mM Tris pH 7.5, 150 mM KCl, 3 mM MgCl2, 0.01% Triton X-100, 500 ug/ml BSA, 20 U/ml SUPERase-In, 4 C; UNK is unkempt and MSI1 is Musashi-1; names of the RNAs are library labels; protein concentration not given here; high values mean tight binding
# Chain of MSI1 full-length (Q61474 whole entry): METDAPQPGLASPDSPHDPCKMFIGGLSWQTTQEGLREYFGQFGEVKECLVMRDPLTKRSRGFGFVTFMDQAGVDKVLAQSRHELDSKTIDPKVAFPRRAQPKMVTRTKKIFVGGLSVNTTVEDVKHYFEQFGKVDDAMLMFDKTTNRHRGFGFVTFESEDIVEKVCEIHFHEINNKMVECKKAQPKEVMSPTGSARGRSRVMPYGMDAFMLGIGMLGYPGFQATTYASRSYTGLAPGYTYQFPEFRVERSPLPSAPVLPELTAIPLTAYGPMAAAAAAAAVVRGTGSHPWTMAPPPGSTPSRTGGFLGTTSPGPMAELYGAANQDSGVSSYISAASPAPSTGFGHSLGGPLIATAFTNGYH
row,Binder,binding signal
1,B1,0.367 enrichment R
2,B2,0.791 enrichment R
3,B3,0.716 enrichment R
4,B4,0.36 enrichment R
5,B5,0.566 enrichment R
6,B6,0.426 enrichment R
7,B7,0.365 enrichment R
8,B8,0.651 enrichment R
9,B9,0.459 enrichment R
10,B10,4.13 enrichment R
11,B11,0.303 enrichment R
12,B12,1.09 enrichment R
13,B13,0.703 enrichment R
14,B14,1.74 enrichment R
15,B15,0.387 enrichment R
16,B16,28.2 enrichment R
17,B17,3.25 enrichment R
18,B18,51.3 enrichment R
19,B19,30 enrichment R
20,B20,0.623 enrichment R
21,B21,1.39 enrichment R
22,B22,0.583 enrichment R
23,B23,6.54 enrichment R
24,B24,18.4 enrichment R
25,B25,1.92 enrichment R
26,B26,3.24 enrichment R
